Compound activity deposited in PubChem by Sanford-Burnham Center for Chemical Genomics.
This is a sample that favours compounds with a hit; in the whole collection about 31% have one here.
CYP2C9 activ: increases human cytochrome P450 2C9 activity; P11712; recombinant CYP2C9, luciferin-H conversion, luminescence; hits give high values; factor 1 = untreated enzyme, 0 = blocked; activation factor at 5 µM; 96,000 tested, 1.4% active;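 active = activation factor of 2 or more for CYP2C9 at a 5 µM dose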;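 note: 0 = sulfaphenazole-blocked wells and 1 = vehicle-only wells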
PLAP act: activators of human placental alkaline phosphatase | P05187 | purified PLAP enzyme, luminescent substrate read-out; hits give high values | activation fold at 20 µM | 96,000 tested, 1.2% active | AID 696; in the data active = activation fold above about 2
CYP2C19 activ: cytochrome P450 2C19 (human) activation | recombinant CYP2C19, luciferin-H EGE luminescence; hits give high values; 0 = fully inhibited enzyme, 1 = untreated enzyme | P33261 | activation factor at 5 µM | 96,000 tested, under 10 active;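 active = activation factor of at least 2 at 5 µM in the primary screen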;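 note: 0 = wells with 2.5 mM tranylcypromine and 1 = vehicle-only wells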
Target sequence (P33261 whole entry, looked up): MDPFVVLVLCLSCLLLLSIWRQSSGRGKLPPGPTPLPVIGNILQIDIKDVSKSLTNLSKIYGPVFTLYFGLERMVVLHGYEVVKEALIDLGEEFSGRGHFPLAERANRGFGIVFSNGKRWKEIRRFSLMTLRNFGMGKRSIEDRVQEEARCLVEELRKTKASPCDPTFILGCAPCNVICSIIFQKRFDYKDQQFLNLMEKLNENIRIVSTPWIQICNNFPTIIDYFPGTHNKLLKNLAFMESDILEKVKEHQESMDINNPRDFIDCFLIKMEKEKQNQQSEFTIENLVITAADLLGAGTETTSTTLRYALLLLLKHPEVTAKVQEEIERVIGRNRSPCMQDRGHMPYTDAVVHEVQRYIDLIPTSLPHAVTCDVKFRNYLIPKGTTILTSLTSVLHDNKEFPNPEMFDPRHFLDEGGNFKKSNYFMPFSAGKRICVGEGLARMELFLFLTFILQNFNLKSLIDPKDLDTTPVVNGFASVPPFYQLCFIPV
CYP2C19 inh: inhibitors of human CYP2C19 | CYP2C19 Supersomes, luciferin-H EGE luminescence, 30 min | inhibition, % at 5 µM | 96,000 tested, 21% active | AID 778;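 active = CYP2C19 inhibition above a set limit at 5 µM in the primary screen, cut at about 50% in these data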;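 note: plate controls were negative control wells for no effect and 2.5 mM tranylcypromine positive control for full effect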
CYP2C9 inh: blocks human cytochrome P450 2C9 | P11712 | 96,000 tested, 20% active | CYP2C9 Supersomes, luciferin-H conversion, luminescence | inhibition, % at 5 µM;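 active = blocking of liver enzyme CYP2C9 beyond about 50% at 5 µM, limit read from the data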
* = called active by the depositor.

SMILES | CYP2C9 activ | PLAP act | CYP2C19 activ | CYP2C19 inh | CYP2C9 inh
O=[N+]([O-])c1cnccc1Nc1ccccc1 | 0.1 | 0.9 | 0 | 98* | 92*
CC(C)NS(=O)(=O)c1ccc(OCC(=O)NCc2ccccc2)cc1 | 0.4 | 1 | 0.6 | 43 | 61*
CC(C1CC1)N(C(=O)NC1CCS(=O)(=O)C1)c1ccccc1 (stereo not drawn) | 1.1 | 1.2 | 1 | -3 | -14
CCOc1ccc(CNC(=O)C2CCN(S(=O)(=O)N3CCCC3)CC2)cc1OC | 1 | 1.1 | 1.1 | -6 | 2
O=C(O)CCC(=O)N1CCc2cc(S(=O)(=O)N3CCN(c4ccc(F)cc4)CC3)ccc21 | 1 | 1.4 | 1.1 | -11 | -2
Cc1cc2nn(-c3cccc4ccccc34)nc2cc1N | 0.4 | 1 | 0.7 | 31 | 58*
Cc1cc(NC(=O)c2cncc(Br)c2)no1 | 1.2 | 0.8 | 1 | 2 | -22
O=C1C(=O)N(Cc2cccnc2)C(c2ccccn2)/C1=C(/O)c1ccc(Br)cc1 (stereo not drawn) | 0.1 | 0.9 | 1 | -1 | 86*
CCOc1ccc(NC(=O)Nc2cccs2)cc1 | 0.7 | 0.8 | 0.6 | 36 | 30
CCS(=O)(=O)n1nc(-c2ccco2)nc1SC | 0.6 | 1.1 | 0.7 | 35 | 37
COc1ccc2c(CC(=O)N3CCN(S(=O)(=O)c4cccs4)CC3)coc2c1 | 0.7 | 1.2 | 0.1 | 90* | 34
Cc1cccc(Oc2ncc(-c3ccc(Cl)cc3)cn2)c1 | 1.2 | 1.3 | 1 | -2 | -16
Cc1ccc(OC(C)C(=O)N2CCCc3ccccc32)cc1 (stereo not drawn) | 0.6 | 0.8 | 0.5 | 54* | 44
COC(=O)[C@H](CCSC)NC(=O)Nc1ccc(OC)c(Cl)c1 | 1.2 | 0.8 | 0.6 | 42 | -17
Cc1noc(/C=C/N(C)C)c1S(=O)(=O)N1CCc2ccccc21 | 0.5 | 1.1 | 0.3 | 67* | 48
Cc1cc(C)n(C(=O)c2ccc(C)c(S(=O)(=O)N3CCCC3)c2)n1 | 0.5 | 1.2 | 0.3 | 73* | 55*
COc1ccc(C(=O)Nc2nncs2)cc1S(=O)(=O)N1CC(c2ccccc2)CC1=O (stereo not drawn) | 0.2 | 1.1 | 1 | 0 | 84*
Cc1ccc(Cn2cnc3c(nnn3Cc3ccc(Cl)cc3)c2=O)cc1 | 0.8 | 1 | 0.8 | 21 | 18
COc1ccccc1CNc1nc2nc3c(c(=O)n2[nH]1)CCC3 | 0.2 | 0.9 | 0.7 | 28 | 76*
CCC(=O)Nc1ccc(C(=O)CSc2nc3ccccc3cc2CC)cc1 | 0.1 | 1 | 1 | 3 | 88*
COc1ccc(C(=O)NCC(=O)NC2=NCCS2)cc1 | 1 | 0.9 | 1 | -2 | 2
CC1CCN(C2=NC(=O)/C(=C/c3cn(-c4ccccc4)nc3-c3cccc(S(=O)(=O)N(C)C)c3)S2)CC1 | 0.4 | 1.3 | 0.6 | 39 | 56*
N/C(=N\OC(=O)c1ccc(Cl)cc1)c1nonc1N | 0.7 | 0.7 | 0.9 | 10 | 27
COc1cccc(C2C=C(c3cccs3)Nc3ncnn32)c1OC (stereo not drawn) | 0.4 | 1.3 | 0.6 | 43 | 56*
CCCN1C(=O)c2cc(C(=O)NCCc3cccc(C)c3)ccc2C1O (stereo not drawn) | 0.7 | 0.9 | 0.7 | 27 | 34
SMILES | CYP2C9 activ | PLAP act | CYP2C19 activ | CYP2C19 inh | CYP2C9 inh
CCc1c(C)nc(SC)n(CC#N)c1=O | 1.2 | 0.9 | 1.1 | -14 | -21
CN(C)C/C(Cl)=C(\Cl)c1ccccc1 | 0.7 | 1.1 | 0.4 | 57* | 27
O=C(CN(Cc1ccccc1)C(=O)c1ccco1)NCc1ccc(F)cc1 | 0.6 | 0.9 | 0.2 | 84* | 44
CC1(C)CC(=O)C(C2(O)C(=O)N(Cc3ccccc3)c3ccccc32)CO1 (stereo not drawn) | 0.7 | 1 | 0.4 | 63* | 35
COc1ccc(/C=N/n2cncn2)cc1CSc1ccccn1 | 0.6 | 0.7 | 0.2 | 83* | 35
Cc1nc(SCC(=O)NCc2ccc3c(c2)OCO3)c(C#N)c2c1CCCC2 | 0.1 | 0.7 | 0.2 | 84* | 87*
N#CC1=C2SCN(c3ccccc3)CN2C(=O)CC1c1c(Cl)cccc1Cl (stereo not drawn) | 0.1 | 1 | 0.9 | 15 | 88*
O=C(NCc1cccs1)c1ccccc1C(=O)NCc1cccs1 | 0.9 | 1 | 0.6 | 35 | 7
Cc1cccc2cc(CN(Cc3cccs3)C3(c4nnnn4C4CCCC4)CCCC3)c(=O)[nH]c12 | 0.6 | 1.4 | 0.9 | 12 | 42
Cc1ccc(S(=O)(=O)N(Cc2ccccc2)Cc2ccco2)cc1 | 0.1 | 0.7 | 0.2 | 83* | 90*
O=C1CN(C(=O)COC(=O)c2ccccc2NCc2ccco2)c2ccccc2N1 | 0.6 | 0.9 | 0.4 | 56* | 40
CCCCCn1c(N)c(-c2nc3ccccc3s2)c2c([N+](=O)[O-])nn(C)c(=O)c21 | 0.3 | 1 | 0.9 | 9 | 70*
O=C(CSCc1ccccc1)N1CCN(c2ccc(F)cc2)CC1 | 0.8 | 1.1 | 0.5 | 49 | 21
COc1ccc(N(C(=O)c2ccco2)S(=O)(=O)c2cc(Cl)c(Cl)cc2Cl)cc1 | 0.1 | 0.9 | 0 | 97* | 94*
CSC(=NC#N)N1CCN(c2ccccc2)CC1 | 1 | 1 | 0.5 | 51* | -4
CCOC(=O)Cc1csc(NC(=O)CN2C(=O)c3ccccc3S2(=O)=O)n1 | 0.6 | 2.3* | 1 | 0 | 37
COc1ccc(Cl)cc1N1C(=O)[C@@H]2C(c3cccc(OC)c3OC)=NO[C@@H]2C1=O | 0.8 | 1.2 | 0.9 | 12 | 18
Cc1ccc2nc(N3CCN(Cc4ccc(F)cc4)C3=O)c(C)cc2c1 | 1 | 0.9 | 0.7 | 26 | -3
COc1ccc(/C=N/NC(=O)c2csc(-n3nc(C)cc3C(F)(F)F)n2)cc1 | 0.7 | 1.4 | 0.8 | 23 | 32
CCOCCCNC(=O)C(NC(=O)CC1NC(=O)NC1=O)c1ccc(Cl)cc1 (stereo not drawn) | 1 | 1.1 | 1.1 | -13 | -4
CCNc1oc(COc2cccc(C)c2)nc1C#N | 0.5 | 0.9 | 0 | 98* | 51*
CCSc1ccc2nnc(-c3ccc(F)cc3)n2n1 | 1 | 0.9 | 0.8 | 22 | 4
O=C1CCCN1c1ccc(S(=O)(=O)Oc2cccc(Cl)c2)cc1[N+](=O)[O-] | 0.5 | 1 | 0.3 | 66* | 46
CN(C)S(=O)(=O)c1ccc(C(=O)N(c2ccccn2)c2ccccn2)cc1 | 0.9 | 1 | 1 | -3 | 7
Cn1c(Cn2cnc3ccccc32)nnc1SCc1ccccc1 | 0.8 | 1.1 | 0.7 | 33 | 23
Cc1nn(CC(=O)Nc2ccccn2)c(C)c1[N+](=O)[O-] | 1 | 1 | 0.9 | 9 | -4
CCOc1nc(C)ccc1-c1noc(-c2ccccn2)n1 | 1.1 | 1 | 1.1 | -8 | -11
